Assay results as given in PubChem BioAssay AID651673 (Broad Institute, 2012).
This is one part of the list.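 The calls were made as follows: active = signal drop giving an AC50 within twice the top valid tested concentration of each sample (actives reach about 35 µM in these data); inactive = activity opposite to expected, plus the rest.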

assay: DNA binding of candidate compounds, dose response, artefact control for RAD54 inhibitor project, biochemical, fluorescence polarization, cherry-pick (AID 651673); settings: Acridine orange-DNA displacement, 20 min; series mostly up to 35 µM; activity change, negative = DNA binding: at the top concentration;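 also: polarization loss reports compound binding to salmon sperm DNA; 0% = neutral control median and -100% = 10 µM mitoxantrone control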

Activity change, negative = DNA binding, inactive:
CN(C)CCN(C(=O)CN1C(=O)c2ccccc2C1=O)c1nc2cc3c(cc2s1)OCCO3 1.9%
CCN(CC)CCn1c2ccc(Cl)cc2c2nc(C)sc21 -1.63%
Cc1cc2oc3ccc(NCCC4CCCN4C)cc3c(=O)c2cc1C (stereo not drawn) -3.62%
CCOCCCNC(=S)Nc1ccc2nc(N3CCN(CC)CC3)cc(C)c2c1 -9.47%
COC(=O)c1c(NC(=O)c2ccc(S(=O)(=O)N3CCOCC3)cc2)sc2c1CCN(C(C)C)C2 14.2%
Cc1cccn2c(=O)c3cc(C#N)c(=O)n(CCCN4CCOCC4)c3nc12 -9.39%
COc1ccc(C(=O)Nc2cc(C)c(NC(=O)c3ccccc3OC)cn2)cc1 -5.9%
O=C(NCCCN1CCOCC1)c1cnn2c(-c3ccccc3)cc(-c3ccccc3)nc12 -0.136%
c1ccc(-c2nnc(SCc3nc4ccccc4[nH]3)o2)cc1 0.107%
CCOC(=O)C1C(=O)NC(N2CCN(c3ccccc3)CC2)=NC1c1ccco1 (stereo not drawn) 3.21%
COc1cccc2sc3cc(NCC[C@@H]4CCCN4C)ccc3c(=O)c12 -7.26%
COc1ccccc1C(=O)C(O)c1ccccc1OC (stereo not drawn) -5.88%
CCn1c(=N)c(C(=O)NCCCOC)cc2c(=O)n3cccc(C)c3nc21 -6.19%
CC1CCc2sc3nc(N4CCN(CCO)CC4)n4ncnc4c3c2C1 (stereo not drawn) 9.08%
Cc1nc2ccccc2c2oc(C(=O)NCCCN3CCC(C)CC3)cc12 -13.5%
CN1CCN(CCCNC(=O)c2cc3c(=O)oc4ccccc4c3s2)CC1 -21%
COc1ccc(CCn2c(=N)c(C(=O)NCC3CCCO3)cc3c(=O)n4cccc(C)c4nc32)cc1OC (stereo not drawn) -13%
CCN(CC)CCCNC(=O)c1cc2c(=O)[nH]c3ccc(C)cc3c2s1 -18.1%
